Test results reported in PubChem BioAssay.
Several values for one entry are separate records, joined by “and”; a condition that tells them apart may be missing. Equal entries are not always repeated. Where a structure was tested more than once in an assay, its records may differ in their call. Activity calls are given as the source filed them.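 How the source made its calls, unless noted: active means inhibition at or above 50% relative to wild type and mutant plate controls; inactive means inhibition below 50%.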

Key:
[1] = inhibitors of TNFa-induced NFkB p65 translocation, primary screen, imaging, HUVEC, MLSMR starter and 10KST1 sets (AID 438;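 active means inhibition above 20% together with a positive visual image hit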;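 further: compound added about 3h40 before a 20 min TNFalpha stimulation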;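 on inhibition: signal is the nuclear over cytoplasmic p65 intensity ratio per well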); conditions: HUVEC TNFa-induced p65 nuclear translocation; cell count: measured here: nuclei count (cytotoxicity indicator), at 2.08 µM; inhibition: at 2 µM, stronger effect = higher value, 0% TNFa-plus-vehicle, 100% no-TNFa wells
[2] = inhibitors of mutant huntingtin aggregation, primary screen, imaging, exon1htt(103Q)mCFP cells, high-content imaging (AID 483;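 active means visual image review flags a hit and inhibition of aggregation exceeds 20%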;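 further: compound exposure lasted 3 days before fixation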;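 on nuclei count: percent of the per-plate median nuclei count of sample wells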); conditions: exon1htt(103Q)mCFP cell line, aggregate imaging, at 2 µM; inhibition of aggregation: stronger effect = higher value; nuclei count: measured here: cell count, toxicity
[3] = inhibitors of E-selectin induction by TNFa, primary screen, imaging, HUVEC, immunofluorescence, MLSMR starter and 10KST1 sets (AID 487;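 active means visually confirmed hit in the image check and inhibition above 20%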;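 on inhibition: signal is fraction of cell area covered by stained E-selectin grains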;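 on nuclei count: 100% = median nuclei count of all wells on the same plate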); conditions: HUVEC TNFalpha-induced E-selectin immunofluorescence imaging, at 2 µM; inhibition: stronger effect = higher value; nuclei count: measured here: cell number, toxicity
[4] = DUSP6 inhibitors restoring Erk phosphorylation by chemical complementation, primary imaging in DUSP6-transfected HeLa (AID 609;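 active means compounds giving at least 50% inhibition in the cell-based MKP-3 phosphatase rescue imaging test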;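 on inhibition: phospho-Erk level distribution per well compared with pooled transfected vehicle control wells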); conditions: HeLa MKP-3 transfected, phospho-Erk imaging KS statistic, at 10 µM, cells stimulated with TPA for 15 min
[5] = molecular target: Dual specificity protein phosphatase 6 (Homo sapiens) (UniProt Q16828); experiment: as above; conditions: HeLa MKP-3 transfected, phospho-Erk imaging KS statistic; at 10 µM; stronger effect = higher value; cells stimulated with TPA for 15 min
[6] = molecular target: Voltage-gated potassium channel subunit beta-2 (Rattus norvegicus) (UniProt P62483); experiment: KvBeta enzyme negative modulators, primary screen, biochemical, NADPH fluorescence (AID 622;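 active means fluorescence slope higher than the sample average by over 3 SD, cut at about -0.22 in these data, passing the limit was not always enough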;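 further: slope of raw intensity against log time taken from 70 to 1610 s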); conditions: recombinant KvBeta, 4-cyanobenzaldehyde reduction, at 10 µM, stronger effect = higher value
[7] = molecular target: Voltage-gated potassium channel subunit beta-2 (Rattus norvegicus) (UniProt P62483); experiment: KvBeta positive modulators, primary screen, biochemical, NADPH fluorescence (AID 623;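 active means NADPH fluorescence slope more negative than the mean of all samples by about 3 SD, 99.7% confidence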;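 further: fluorescence intensity change per second fitted from 20 to 320 s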); conditions: Recombinant KvBeta, NADPH fluorescence decrease slope, 10 min; at 10 µM; stronger effect = lower value
[8] = molecular target: Alpha-2C adrenergic receptor (Homo sapiens) (UniProt P18825); experiment: modulators of alpha2C/GIRK thallium flux, primary screen, cell-based, HEK293 alpha2C/GIRK1/2 (AID 624;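 active means fluorescence slope after compound addition differing from the mean of all screened samples at 99.7% confidence, in either direction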;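 further: slope of fluorescence ratio to pre-addition baseline per second over 15 to 24 s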); conditions: thallium flux BTC fluorescence, at 10 µM, actives lie on both sides
[9] = inhibitors of larval lipid processing in zebrafish, primary screen, whole organism, PED6 fluorescence, gall bladder and intestine (AID 686;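 active means a full or partial loss of lipid-probe fluorescence in the fish gall bladder, intestine or both, judged by eye; inactive means no fluorescence loss, or compound toxic to the fish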;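 further: larvae 5 to 7 days old with five fish per well; signal comes from phospholipase A2 cleavage of quenched PED6 carried via bile; overnight exposure to compound and PED6 before scoring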); conditions: Zebrafish larvae PED6 lipid processing, fluorescence scoring; screened at 20 µM (by protocol)
[10] = inhibitors of Chlamydomonas gravitaxis, primary screen, whole organism, Chlamydomonas reinhardtii, WT vs cilia-less mutant, absorbance, 96-well (AID 463189); conditions: OD600 absorbance, 2 days, at 10 µM, stronger effect = higher value;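 further: 0% = wild type cc124 cells in DMSO and 100% = ciliumless bld1 mutant cells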
[11] = inhibitors of Sendai virus-induced IRF3 signaling, primary screen, TLR/RLR signaling modifier project, cell-based, Sendai virus stimulus, luciferase, 10K MLSCN set (AID 602276;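 active means inhibition at or above 50% at 10 µM; inactive means inhibition below 50%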;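 further: firefly luciferase from ISG56 promoter only with Renilla not read in this screen; 0% = Sendai virus plus DMSO and 100% = medium plus DMSO without virus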); conditions: HEK293 RL24 IRF3 luciferase reporter, at 10 µM, stronger effect = higher value
[12] = inhibitors of poly I:C-induced TLR3 signaling, primary screen, cell-based, poly I:C stimulus, luciferase, 10K MLSCN set (AID 602277;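 active means inhibition of the reporter signal at or above 50%; inactive means inhibition below 50%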); conditions: HEK293-TLR3 RL24 IRF3 luciferase reporter, at 10 µM, stronger effect = higher value
[13] = measured here: cell density z-score
[14] = measured here: nuclear c-Myc green intensity z-score
[15] = measured here: nuclear pErk red intensity z-score, stronger effect = higher value

Sequence of Alpha-2C adrenergic receptor (Homo sapiens) (P18825 whole entry, looked up): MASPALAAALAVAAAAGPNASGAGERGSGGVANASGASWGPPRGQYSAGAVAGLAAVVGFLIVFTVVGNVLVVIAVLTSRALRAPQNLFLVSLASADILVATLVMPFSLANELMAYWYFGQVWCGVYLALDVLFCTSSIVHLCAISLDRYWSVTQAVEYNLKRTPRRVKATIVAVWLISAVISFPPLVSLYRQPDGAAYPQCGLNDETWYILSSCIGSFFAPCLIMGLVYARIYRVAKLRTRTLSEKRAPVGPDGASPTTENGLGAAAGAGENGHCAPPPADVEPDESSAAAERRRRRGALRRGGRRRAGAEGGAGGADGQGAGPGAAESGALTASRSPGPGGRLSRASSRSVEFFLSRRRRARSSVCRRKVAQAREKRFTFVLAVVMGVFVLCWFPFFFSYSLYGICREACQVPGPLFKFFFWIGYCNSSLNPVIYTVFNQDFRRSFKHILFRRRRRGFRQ
Sequence of Dual specificity protein phosphatase 6 (Homo sapiens) (Q16828 whole entry, looked up): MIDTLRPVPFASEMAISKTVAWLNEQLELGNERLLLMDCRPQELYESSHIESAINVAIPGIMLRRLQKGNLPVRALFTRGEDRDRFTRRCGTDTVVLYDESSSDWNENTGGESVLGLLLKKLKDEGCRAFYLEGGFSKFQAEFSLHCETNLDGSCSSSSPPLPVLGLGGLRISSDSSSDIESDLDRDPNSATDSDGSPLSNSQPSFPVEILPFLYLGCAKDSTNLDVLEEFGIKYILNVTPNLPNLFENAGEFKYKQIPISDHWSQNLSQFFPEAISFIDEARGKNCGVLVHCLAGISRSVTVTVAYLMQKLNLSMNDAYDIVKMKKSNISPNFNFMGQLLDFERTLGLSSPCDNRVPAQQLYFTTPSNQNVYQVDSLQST
Sequence of Voltage-gated potassium channel subunit beta-2 (Rattus norvegicus) (P62483 whole entry, looked up): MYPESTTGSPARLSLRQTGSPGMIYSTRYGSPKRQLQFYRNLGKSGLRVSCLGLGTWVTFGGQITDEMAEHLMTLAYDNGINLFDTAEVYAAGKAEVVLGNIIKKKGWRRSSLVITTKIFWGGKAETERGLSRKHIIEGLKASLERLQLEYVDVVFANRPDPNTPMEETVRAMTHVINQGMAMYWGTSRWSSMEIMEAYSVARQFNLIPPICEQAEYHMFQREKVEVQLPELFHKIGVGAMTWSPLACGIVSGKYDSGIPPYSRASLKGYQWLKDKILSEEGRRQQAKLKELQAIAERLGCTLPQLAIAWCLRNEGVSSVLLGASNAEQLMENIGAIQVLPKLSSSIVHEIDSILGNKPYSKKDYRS

Compound | cell count [1] | inhibition [1] | inhibition of aggregation [2] | nuclei count [2] | inhibition [3] | nuclei count [3] | z-score [4, 13] | z-score [4, 14] | z-score [4, 15] | inhibition [5] | fluorescence slope [6] | NADPH fluorescence slope [7] | slope [8] | outcome [9] | inhibition [10] | inhibition [11] | inhibition [12]
Cc1oc2cc(O)ccc2c(=O)c1-c1cnn(-c2ccccc2)c1 | 454 | -6.5% (inactive) | -9% (inactive) | 102% | -212% (inactive) | 120% | -0.098 | -0.0689 | 0.86 | -9.91% (inactive) | -0.486 (inactive) | 1.2e-05 (inactive) | 0.00452 (inactive) | inactive | 9.82% (inactive) | 7.89% (inactive) | 0.114% (inactive)
Cc1nc2sccn2c(=O)c1CCN1CCC(=C(c2ccccc2)c2ccc(F)cc2)CC1 | 635 | -7.7% (inactive) | 5% (inactive) | 114% | -100% (inactive) | 123% | -1.15 | 0.767 | 0.616 | 17.3% (inactive) | -0.433 (inactive) | -1.2e-05 (inactive) | 0.00383 (inactive) | inactive | 24.7% (inactive) and 164% (active) | 18.4% (inactive) | 19.4% (inactive)
COc1ccc2cnn(-c3ccccc3C)c(=O)c2c1OC | 613 | -6.2% (inactive) | 1.9% (inactive) | 116% | -124% (inactive) | 157% | 0.481 | 0.125 | 1.16 | -6.48% (inactive) | -0.372 (inactive) | -3.7e-05 (inactive) | 0.00535 (inactive) | inactive | 9.21% (inactive) | 9.25% (inactive) | 5.14% (inactive)
CCCCC1C(=O)N(c2ccccc2)N(c2ccccc2)C1=O | 638 | 4.6% (inactive) | -5.9% (inactive) | 96.9% | -26.6% (inactive) | 109% | 1.68 | -0.325 | -0.291 | 8% (inactive) | -0.483 (inactive) | -4.2e-05 (inactive) | 0.00446 (inactive) | inactive | 5.13% (inactive) and -8.61% (inactive) | 19.9% (inactive) | 41.2% (inactive)
C[C@]12CCC(=O)C=C1CC[C@@H]1[C@@H]2[C@@H](O)C[C@@]2(C)[C@H]1CC[C@]2(O)C(=O)CO | 526 | 1.3% (inactive) | -3.8% (inactive) | 63.5% | -35.4% (inactive) | 94.1% | -3.38 | -0.793 | -0.0815 | 5.42% (inactive) | -0.459 (inactive) | -3.2e-05 (inactive) | 0.00455 (inactive) | inactive | 2.91% (inactive) and -18.2% (inactive) | 4.18% (inactive) | 38.7% (inactive)
COC(=O)c1cc(S(=O)(=O)N2CCOCC2)c(N2CCOCC2)cc1N1CCOCC1 | 427 | -5.9% (inactive) | 5% (inactive) | 118% | -21.7% (inactive) | 129% | -1.77 | -0.115 | 0.265 | -1.75% (inactive) | -0.409 (inactive) | -0.000135 (inactive) | 0.00461 (inactive) | inactive | 23.9% (inactive) | 4.03% (inactive) | 11% (inactive)
O=C1CSC(=Nc2ccc(O)cc2)N1c1ccc(O)cc1 | 380 | -9.5% (inactive) | 3.6% (inactive) | 95.8% | -49.6% (inactive) | 92.5% | 1.48 | 1.47 | -2.2 | 9.82% (inactive) | -0.463 (inactive) | -0.000339 (inactive) | 0.00571 (inactive) | inactive | -9.81% (inactive) | 17.9% (inactive) | 25% (inactive)
CCOC(=O)CSC1=C(C#N)C(=O)NC(c2ccc(OC)c(OC)c2)S1 (stereo not given) | 561 | -4.2% (inactive) | 12.1% (inactive) | 88.7% | -41.1% (inactive) | 135% | -1.42 | 2.48 | 0.606 | -13.3% (inactive) | -0.509 (inactive) | -5e-05 (inactive) | 0.00555 (inactive) | inactive | -1.59% (inactive) | 12% (inactive) | 11.8% (inactive)
CCN(CC)c1ccc(-c2nn3c(-c4cccnc4)nnc3s2)cc1 | 508 | -7.3% (inactive) | -31.1% (inactive) | 10% | -247% (inactive) | 120% | 0.463 | -0.276 | 0.497 | -6.06% (inactive) | -0.39 (inactive) | -8.4e-05 (inactive) | 0.00633 (inactive) | inactive | 128% (active) | 49.1% (inactive) | 7.63% (inactive)
CN(C(=O)C(Cl)Cl)c1ccc(OC(=O)c2ccco2)cc1 | 579 | -1.8% (inactive) | -17.3% (inactive) | 101% | -123% (inactive) | 112% | 0.253 | -0.205 | -0.332 | 15.3% (inactive) | -0.508 (inactive) | -6.7e-05 (inactive) | 0.00492 (inactive) | inactive | -2.16% (inactive) | 21.3% (inactive) | 44.8% (inactive)
CCn1cc(C(=O)NCc2ccco2)c(=O)c2cc(F)c(N3CCN(C(=O)c4ccco4)CC3)cc21 | 380 | 16.3% (inactive) | 13.6% (inactive) | 99.3% | -117% (inactive) | 118% | 2.14 | -0.717 | 0.644 | 19.4% (inactive) | -0.279 (inactive) | 2.6e-05 (inactive) | 0.00489 (inactive) | inactive | -7.6% (inactive) | 14.3% (inactive) | 13.7% (inactive)
CN(C)C(=O)Oc1cccc([N+](C)(C)C)c1 | 531 and 586 | -9.9% (inactive) and -7.8% (inactive) | 17.2% (inactive) and -13.6% (inactive) | 74.9% and 106% | -9.8% (inactive) and -52% (inactive) | 104% and 142% | 0.51 and -0.93 | 1.04 and 0.599 | 0.404 and -0.0753 | 17.3% (inactive) and -0.493% (inactive) | -0.425 (inactive) and -0.463 (inactive) | -3.3e-06 (inactive) and -0.000178 (inactive) | 0.00518 (inactive) and 0.00527 (inactive) | inactive | -1.35% (inactive) and 24.7% (inactive) and 16% (inactive) | 14.9% (inactive) and 3.46% (inactive) | 31.8% (inactive) and 16.1% (inactive)
NNC(=O)c1ccncc1 | 640 | 1.1% (inactive) | -3.3% (inactive) | 113% | -58.5% (inactive) | 126% | 1.92 | 0.875 | -1.14 | 16.8% (inactive) | -0.467 (inactive) | -6.4e-05 (inactive) | 0.00499 (inactive) | inactive | 2.05% (inactive) | 13.6% (inactive) | 39.7% (inactive)
COc1ccc(CCN(C)CCCC(C#N)(c2cc(OC)c(OC)c(OC)c2)C(C)C)cc1OC (stereo not given) | 602 | 1.1% (inactive) | 6% (inactive) | 88.6% | -34.1% (inactive) | 114% | 2.13 | 0.829 | -0.736 | 30.1% (inactive) | -0.466 (inactive) | -1e-05 (inactive) | 0.00502 (inactive) | inactive | 4.56% (inactive) and -3.63% (inactive) | 3.72% (inactive) | 17% (inactive)
CCOC(=O)[C@H](CCc1ccccc1)N[C@@H](C)C(=O)N1CCC[C@H]1C(=O)O | 512 | -1.7% (inactive) | -27.5% (inactive) | 76.9% | -7.9% (inactive) | 112% | 1.2 | 0.592 | -0.0475 | 11.3% (inactive) | -0.554 (inactive) | -1.6e-05 (inactive) | 0.00627 (inactive) | inactive | 34.1% (inactive) | 9.18% (inactive) | 28.5% (inactive)
CC1(C)Cc2c(C#N)c(SCCC#N)nc(N3CCOCC3)c2CS1 | 632 | -13% (inactive) | -5.8% (inactive) | 106% | -104% (inactive) | 132% | 0.7 | -1.52 | -1.34 | 28.6% (inactive) | -0.343 (inactive) | -8.5e-06 (inactive) | 0.0053 (inactive) | inactive | -1.16% (inactive) | 15.2% (inactive) | 18.7% (inactive)
C[C@]12CC[C@@H]3c4ccc(OC(=O)c5ccccc5)cc4CC[C@H]3[C@@H]1CC[C@@H]2O | 623 | 1.2% (inactive) | -35.3% (inactive) | 31.5% | -112% (inactive) | 133% | -1.91 | 0.276 | -1.27 | -6.41% (inactive) | -0.467 (inactive) | -8.1e-05 (inactive) | 0.00784 (inactive) | inactive | 5.46% (inactive) | 7.4% (inactive) | 33.1% (inactive)
COC(=O)c1cc(Br)c(=O)n(CCc2ccc(F)cc2)c1 | 595 | -7.1% (inactive) | -4.6% (inactive) | 93.4% | 6.1% (inactive) | 151% | -0.681 | 0.872 | 1.23 | 1.9e-07% (inactive) | -0.324 (inactive) | -5.7e-05 (inactive) | 0.00485 (inactive) | active; no signal in intestine only | -7.76% (inactive) | 4.86% (inactive) | 5.55% (inactive)
O=C(OCC#CCSc1nnc(-c2ccccc2)o1)c1cccs1 | 281 | -2.4% (inactive) | 8.9% (inactive) | 95.4% | -178% (inactive) | 132% | -0.348 | 0.84 | 0.574 | 3.66% (inactive) | -0.396 (inactive) | -4e-05 (inactive) | 0.00513 (inactive) | inactive | -3.45% (inactive) | -0.522% (inactive) | 1.31% (inactive)
COc1ccc2c(c1OC)C(=O)O[C@@H]2[C@H]1c2c(cc3c(c2OC)OCO3)CCN1C | 567 | 1.8% (inactive) | 0.2% (inactive) | 97.2% | -22.4% (inactive) | 112% | 0.15 | -0.163 | -0.0552 | 23.4% (inactive) | -0.46 (inactive) | -6.4e-05 (inactive) | 0.00541 (inactive) | inactive | -5.91% (inactive) and 3.65% (inactive) | 0.328% (inactive) | 32.2% (inactive)
